Compounds without any hit were thinned out: in the full panel of roughly 83,000, 20% have a hit.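 Cells were grown in 96-well plates and exposed to the test compound at a single concentration for 48 hours; results are reported as percent growth, with values below 10 considered active.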 Active and inactive are the calls of the source.
Legend:
Test in all cases: NCI-60 one-dose screen, 48 h (100 = growth as untreated, 0 = no growth, -100 = all killed)
Settings in all cases: 10 µM unless noted
NCI-H23 lung = test system: NCI-H23 lung
NCI-H226 lung = test system: NCI-H226 lung
NCI-H322M lung = test system: NCI-H322M lung
HOP-62 NSCLC = test system: HOP-62 NSCLC
NCI-H460 lung = test system: NCI-H460 lung
HOP-92 NSCLC = test system: HOP-92 NSCLC
NCI-H522 lung = test system: NCI-H522 lung
A549/ATCC NSCLC = test system: A549/ATCC NSCLC
786-0 renal = test system: 786-0 renal
COLO 205 colon = test system: COLO 205 colon
DU-145 prostate = test system: DU-145 prostate
K-562 leukemia = test system: K-562 leukemia
MALME-3M melanoma = test system: MALME-3M melanoma
MDA-MB-231 breast = test system: MDA-MB-231 breast
RXF 393 renal = test system: RXF 393 renal
SF-268 CNS = test system: SF-268 CNS
SF-295 CNS = test system: SF-295 CNS
SF-539 CNS = test system: SF-539 CNS
UACC-257 melanoma = test system: UACC-257 melanoma
M14 melanoma = test system: M14 melanoma

Measured: growth

CC1(c2ccccc2)CO1 (stereo not given)
inactive: NCI-H23 lung 108% | NCI-H226 lung 109% | NCI-H322M lung 125% | HOP-62 NSCLC 97.2% | NCI-H460 lung 115% | HOP-92 NSCLC 95.7% | NCI-H522 lung 99.2% | A549/ATCC NSCLC 103% | 786-0 renal 102% | COLO 205 colon 114% | DU-145 prostate 111% | K-562 leukemia 106% | MALME-3M melanoma 118% | MDA-MB-231 breast 108% | RXF 393 renal 120% | SF-268 CNS 107% | SF-295 CNS 110% | SF-539 CNS 102% | UACC-257 melanoma 102% | M14 melanoma 108%

CC(=O)c1cc(O)ccc1O
inactive: NCI-H23 lung 92.9% | NCI-H226 lung 98% | NCI-H322M lung 97.4% | HOP-62 NSCLC 89.3% | NCI-H460 lung 108% | HOP-92 NSCLC 58.9% | NCI-H522 lung 100% | A549/ATCC NSCLC 103% | 786-0 renal 94.5% | COLO 205 colon 123% | DU-145 prostate 114% | K-562 leukemia 91.7% | MALME-3M melanoma 111% | MDA-MB-231 breast 96.6% | RXF 393 renal 88.8% | SF-268 CNS 109% | SF-295 CNS 104% | SF-539 CNS 92.5% | UACC-257 melanoma 104% | M14 melanoma 101%

O=Cc1ccc(Cl)c(Cl)c1
inactive: NCI-H23 lung 99.1% | NCI-H226 lung 98.1% | NCI-H322M lung 106% | HOP-62 NSCLC 97% | NCI-H460 lung 107% | HOP-92 NSCLC 68.5% | NCI-H522 lung 96.5% | A549/ATCC NSCLC 102% | 786-0 renal 109% | COLO 205 colon 104% | DU-145 prostate 94.8% | K-562 leukemia 104% | MALME-3M melanoma 98.7% | MDA-MB-231 breast 116% | RXF 393 renal 94.3% | SF-268 CNS 101% | SF-295 CNS 119% | SF-539 CNS 117% | UACC-257 melanoma 96.4% | M14 melanoma 102%

Cc1ccc(C2CCCCC2)cc1Br
inactive: NCI-H23 lung 105% | NCI-H226 lung 97.7% | NCI-H322M lung 99.2% | HOP-62 NSCLC 91.3% | NCI-H460 lung 108% | HOP-92 NSCLC 95% | NCI-H522 lung 91.3% | A549/ATCC NSCLC 89.4% | 786-0 renal 96.4% | COLO 205 colon 101% | DU-145 prostate 105% | K-562 leukemia 100% | MALME-3M melanoma 100% | MDA-MB-231 breast 97.4% | RXF 393 renal 105% | SF-268 CNS 99.5% | SF-295 CNS 95.5% | SF-539 CNS 101% | UACC-257 melanoma 88.8% | M14 melanoma 98.6%

COC1OC(COC(C)=O)C(OC(C)=O)C(OC(C)=O)C1OC(C)=O (stereo not given)
inactive: NCI-H23 lung 98% | NCI-H226 lung 91.1% | NCI-H322M lung 101% | HOP-62 NSCLC 97.9% | NCI-H460 lung 115% | HOP-92 NSCLC 92.8% | NCI-H522 lung 71.9% | A549/ATCC NSCLC 91.5% | 786-0 renal 98.8% | COLO 205 colon 98.7% | DU-145 prostate 111% | K-562 leukemia 102% | MALME-3M melanoma 96.9% | MDA-MB-231 breast 90% | RXF 393 renal 114% | SF-268 CNS 101% | SF-295 CNS 90.1% | SF-539 CNS 98.4% | UACC-257 melanoma 85% | M14 melanoma 104%

N#Cc1ccc(OC(=O)Nc2cc(Cl)cc(Cl)c2)cc1
active: NCI-H23 lung -10.3% [100 µM] | NCI-H226 lung 1.99% [100 µM] | NCI-H322M lung -3.43% [100 µM] | HOP-62 NSCLC -13.7% [100 µM] | NCI-H460 lung 0.999% [100 µM] | HOP-92 NSCLC -35.9% [100 µM] | NCI-H522 lung -31.1% [100 µM] | A549/ATCC NSCLC 4.72% [100 µM] | 786-0 renal 9.34% [100 µM] | COLO 205 colon -85.9% [100 µM] | K-562 leukemia 6.66% [100 µM] | MALME-3M melanoma -32.5% [100 µM] | MDA-MB-231 breast -52.8% [100 µM] | SF-295 CNS -23.1% [100 µM] | SF-539 CNS -4.48% [100 µM] | UACC-257 melanoma -20.1% [100 µM] | M14 melanoma -25.3% [100 µM]
inactive: DU-145 prostate 18.9% [100 µM] | RXF 393 renal 10.3% [100 µM] | SF-268 CNS 12.5% [100 µM]

COc1nc(Nc2cccc(C(F)(F)F)c2)nc(OC)n1
inactive: NCI-H23 lung 97.2% | NCI-H226 lung 96.8% | NCI-H322M lung 96.9% | HOP-62 NSCLC 98.8% | NCI-H460 lung 106% | HOP-92 NSCLC 92.4% | NCI-H522 lung 75% | A549/ATCC NSCLC 102% | 786-0 renal 96.8% | COLO 205 colon 109% | DU-145 prostate 105% | K-562 leukemia 87% | MALME-3M melanoma 116% | MDA-MB-231 breast 90.7% | RXF 393 renal 102% | SF-268 CNS 98.4% | SF-295 CNS 88.4% | SF-539 CNS 98% | UACC-257 melanoma 121% | M14 melanoma 113%

Oc1ccc(N=Cc2ccc(OCc3ccccc3)cc2)cc1
inactive: NCI-H23 lung 95.5% | NCI-H226 lung 102% | NCI-H322M lung 93.8% | HOP-62 NSCLC 109% | NCI-H460 lung 104% | HOP-92 NSCLC 97.5% | NCI-H522 lung 90.8% | A549/ATCC NSCLC 112% | 786-0 renal 99.4% | COLO 205 colon 103% | DU-145 prostate 108% | K-562 leukemia 120% | MALME-3M melanoma 93.5% | MDA-MB-231 breast 92.5% | RXF 393 renal 99.2% | SF-268 CNS 103% | SF-295 CNS 92% | SF-539 CNS 105% | UACC-257 melanoma 118% | M14 melanoma 104%

Reference: PubChem BioAssay (NCI)
